In PubChem BioAssay (Tox21):
Inconclusive results are not listed. Activity calls are given as the source filed them. Unless noted, the call rests on the fitted dose curve; in most records, active means well fitted curve in the direction sought with a large enough effect in the repeat runs; inconclusive means weak or mixed curves; inactive means no such curve, though single readings can be large; an effect the other way counts as inactive or inconclusive.

Experiments:
[1] = molecular target: Aryl hydrocarbon receptor (Homo sapiens) (UniProt P35869); experiment: qHTS assay to identify small molecule that activate the aryl hydrocarbon receptor (AhR) signaling pathway (AID 743085);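 further: HG2L7.5c1 human HepG2 liver cells with stably integrated DRE-driven firefly reporter; series mostly up to about 70 µM; nearly all actives have a fitted effect of over 15% in size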
Chain of Aryl hydrocarbon receptor (Homo sapiens) (P35869 whole entry, looked up): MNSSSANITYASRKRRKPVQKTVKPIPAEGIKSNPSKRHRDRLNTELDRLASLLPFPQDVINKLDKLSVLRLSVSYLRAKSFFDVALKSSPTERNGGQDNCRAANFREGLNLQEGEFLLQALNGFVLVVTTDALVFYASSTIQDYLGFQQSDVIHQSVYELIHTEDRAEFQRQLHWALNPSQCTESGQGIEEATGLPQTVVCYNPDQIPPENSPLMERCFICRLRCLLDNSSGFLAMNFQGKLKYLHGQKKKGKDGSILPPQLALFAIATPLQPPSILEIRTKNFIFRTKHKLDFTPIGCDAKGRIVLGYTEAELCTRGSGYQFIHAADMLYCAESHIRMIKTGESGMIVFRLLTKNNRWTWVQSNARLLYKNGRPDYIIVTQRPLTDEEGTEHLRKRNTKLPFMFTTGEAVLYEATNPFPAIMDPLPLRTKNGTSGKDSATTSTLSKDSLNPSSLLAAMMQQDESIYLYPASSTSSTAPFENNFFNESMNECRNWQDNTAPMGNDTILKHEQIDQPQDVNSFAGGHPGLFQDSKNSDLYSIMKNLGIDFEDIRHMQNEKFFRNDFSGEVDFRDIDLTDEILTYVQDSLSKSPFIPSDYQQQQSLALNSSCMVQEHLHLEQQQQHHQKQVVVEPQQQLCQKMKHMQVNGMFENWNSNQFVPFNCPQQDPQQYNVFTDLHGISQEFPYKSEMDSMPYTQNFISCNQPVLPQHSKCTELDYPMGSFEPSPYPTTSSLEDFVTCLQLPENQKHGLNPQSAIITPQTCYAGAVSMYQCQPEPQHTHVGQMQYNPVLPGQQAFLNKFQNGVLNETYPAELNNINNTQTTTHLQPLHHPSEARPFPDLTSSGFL
Method in brief: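 24 h compound exposure, 37C, HepG2-derived HG2L7.5c1 cells with DRE-responsive luciferase. Readouts: fluorescence viability, then luminescence at room temperature after 30 min.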

[2] = qHTS assay to identify small molecule agonists of the RXR signaling pathway - cell viability counter screen (AID 1159529); further: nearly all actives have a fitted effect of over 50% in size; further: potency means the concentration at half of the fitted maximal effect
Method in brief: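 Same-well viability check after the LiveBLAzer FRET read: CellTiter-Glo added, luminescence measured after 30 min at room temperature. Reporter HEK 293T cells had been treated with compounds for 16 hr following a 5 hr preincubation.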

[3] = qHTS assay to identify small molecule antagonists of the retinoid acid receptor (RAR) signaling pathway - cell viability counter screen (AID 1159551); further: nearly all actives have a fitted effect of over 35% in size; further: potency means the concentration at half of the fitted maximal effect
Method in brief: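 Cells (C3RL4) are plated, incubated overnight, dosed with compound in DMSO, then given retinol at 1 uM final. After 6 h at 37 C, CellTiter-Glo is added and luminescence read following 30 min at room temperature.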

[4] = molecular target: Nuclear receptor subfamily 1 group I member 3 (Homo sapiens) (UniProt Q14994); experiment: qHTS assay to identify small molecule agonists of the constitutive androstane receptor (CAR) signaling pathway (AID 1224839); further: nearly all actives have a fitted effect of over 15% in size; further: potency means the concentration at half of the fitted maximal effect
Chain of Nuclear receptor subfamily 1 group I member 3 (Homo sapiens) (Q14994 whole entry, looked up): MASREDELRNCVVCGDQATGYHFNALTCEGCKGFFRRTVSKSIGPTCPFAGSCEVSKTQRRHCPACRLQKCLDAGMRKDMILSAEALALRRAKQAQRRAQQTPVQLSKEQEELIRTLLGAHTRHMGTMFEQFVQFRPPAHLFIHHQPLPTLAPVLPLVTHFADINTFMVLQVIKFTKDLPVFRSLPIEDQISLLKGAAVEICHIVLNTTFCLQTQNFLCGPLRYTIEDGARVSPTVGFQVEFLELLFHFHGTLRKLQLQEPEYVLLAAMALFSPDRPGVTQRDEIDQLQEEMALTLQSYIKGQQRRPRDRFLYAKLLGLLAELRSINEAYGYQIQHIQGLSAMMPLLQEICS
Method in brief: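 In this screen, CAR-driven CYP2B6 promoter activity is measured by luminescence in HepG2-CYP2B6-hCAR cells after 24 h with test compounds and 0.75 uM PK11195 (final concentration).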

[5] = qHTS assay to identify small molecule agonists of the hypoxia (HIF-1) signaling pathway - cell viability counter screen (AID 1224844; calls by dose curve; further: nearly all actives have a fitted effect of over 50% in size; further: potency means the concentration at half of the fitted maximal effect)
Method in brief: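 Cytotoxicity was measured in parallel with the HRE-driven beta-lactamase readout: after 17 hrs of compound exposure at 37C, HRE-bla ME-180 cells received CellTiter-Glo and luminescence was recorded 30 min later.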

[6] = qHTS RealTime-Glo MT Cell Viability Assay in HepG2 cells - 8 hour (AID 1224873); further: nearly all actives have a fitted effect of over 55% in size; further: potency means the concentration at half of the fitted maximal effect
Method in brief: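 HepG2 cells (600/well) mixed with RealTime-Glo MT reagent, settled 5 h at 37 C/5% CO2 before compound addition. Nonlytic NanoLuc luminescence from viable-cell prosubstrate reduction read repeatedly during 40 h treatment at 37 C.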

[7] = qHTS assay to identify small molecule agonists of the androgen receptor (AR) signaling pathway in the presence of an antagonist - cell viability counter screen (AID 1259379); further: nearly all actives have a fitted effect of over 25% in size; further: potency means the concentration at half of the fitted maximal effect
Method in brief: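 Cytotoxicity is assessed by CellTiter-Fluor in MDA-kb2 cells carrying an MMTV-driven luciferase reporter. Cells receive 3.0uM nilutamide plus compounds at 15 concentrations and incubate 16 hr at 37C without CO2 before fluorescence reading.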

[8] = qHTS assay to identify small molecule antagonists of the estrogen receptor beta (ER-beta) signaling pathway - cell viability counter screen (AID 1259382); further: nearly all actives have a fitted effect of over 55% in size; further: potency means the concentration at half of the fitted maximal effect
Method in brief: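 Cytotoxicity counter screen multiplexed with the beta-lactamase antagonist assay: GripTite HEK293T ER-beta-bla cells were treated 16 hr with test chemicals in the presence of 1nM 17-beta-estradiol, and viability was measured by CellTiter-Glo.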

[9] = molecular target: Thyrotropin-releasing hormone receptor (Homo sapiens) (UniProt P34981); experiment: qHTS assay to identify small molecule agonists of the thyrotropin-releasing hormone receptor (TRHR) signaling pathway (AID 1346891; calls by dose curve;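 further: HEK293 cells expressing TRHR with calcium dye readout; series mostly up to about 58 µM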)
Chain of Thyrotropin-releasing hormone receptor (Homo sapiens) (P34981 whole entry, looked up): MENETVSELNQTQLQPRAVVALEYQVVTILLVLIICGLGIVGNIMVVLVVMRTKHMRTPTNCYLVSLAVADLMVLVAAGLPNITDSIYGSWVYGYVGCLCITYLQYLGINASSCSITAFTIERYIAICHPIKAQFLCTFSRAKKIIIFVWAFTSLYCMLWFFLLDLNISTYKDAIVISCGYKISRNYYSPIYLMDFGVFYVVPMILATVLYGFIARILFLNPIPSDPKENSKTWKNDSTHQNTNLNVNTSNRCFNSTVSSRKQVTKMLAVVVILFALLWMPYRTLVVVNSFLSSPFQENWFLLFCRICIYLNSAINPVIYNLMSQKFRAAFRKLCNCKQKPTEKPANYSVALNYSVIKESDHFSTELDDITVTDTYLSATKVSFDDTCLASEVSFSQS
Method in brief: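 Overnight-plated (18 h, 37 °C, 5% CO2) TRHR-Hek293 cells; 2 h calcium dye at 37 °C; compound in DMSO; 3-min kinetic fluorescence read.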

[10] = molecular target: Nuclear receptor subfamily 1 group I member 2 (Homo sapiens) (UniProt O75469); experiment: Human pregnane X receptor (PXR) small molecule agonists, qHTS assay (AID 1346982); further: nearly all actives have a fitted effect of over 35% in size; further: potency means the concentration at half of the fitted maximal effect
Chain of Nuclear receptor subfamily 1 group I member 2 (Homo sapiens) (O75469 whole entry, looked up): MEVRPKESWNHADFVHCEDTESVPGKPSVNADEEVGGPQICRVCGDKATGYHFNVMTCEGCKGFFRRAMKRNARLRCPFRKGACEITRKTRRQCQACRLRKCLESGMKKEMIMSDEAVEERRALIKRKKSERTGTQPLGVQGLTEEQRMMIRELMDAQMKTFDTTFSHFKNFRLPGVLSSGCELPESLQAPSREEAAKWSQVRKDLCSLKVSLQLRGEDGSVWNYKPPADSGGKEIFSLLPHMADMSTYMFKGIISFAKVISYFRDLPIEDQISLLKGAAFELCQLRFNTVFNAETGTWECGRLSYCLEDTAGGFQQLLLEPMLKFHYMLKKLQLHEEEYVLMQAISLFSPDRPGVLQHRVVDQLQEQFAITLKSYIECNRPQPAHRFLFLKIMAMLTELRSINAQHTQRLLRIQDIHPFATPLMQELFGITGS
Method in brief: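 Cells: HepG2 stably carrying PXR-Luc. Medium held 5% charcoal-stripped FBS. Compounds in DMSO added after 5 hr plating, incubated 24 hr, then luminescence quantified with ONE-Glo.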

[11] = molecular target: Cytochrome P450 3A4 (Homo sapiens) (UniProt P08684); experiment: Cytochrome P450 Family 3 Subfamily A Member 4 (CYP3A4) small molecule antagonists: luciferase reporter qHTS assay (AID 1671201); further: nearly all actives have a fitted effect of over 50% in size; further: potency means the concentration at half of the fitted maximal effect
Chain of Cytochrome P450 3A4 (Homo sapiens) (P08684 whole entry, looked up): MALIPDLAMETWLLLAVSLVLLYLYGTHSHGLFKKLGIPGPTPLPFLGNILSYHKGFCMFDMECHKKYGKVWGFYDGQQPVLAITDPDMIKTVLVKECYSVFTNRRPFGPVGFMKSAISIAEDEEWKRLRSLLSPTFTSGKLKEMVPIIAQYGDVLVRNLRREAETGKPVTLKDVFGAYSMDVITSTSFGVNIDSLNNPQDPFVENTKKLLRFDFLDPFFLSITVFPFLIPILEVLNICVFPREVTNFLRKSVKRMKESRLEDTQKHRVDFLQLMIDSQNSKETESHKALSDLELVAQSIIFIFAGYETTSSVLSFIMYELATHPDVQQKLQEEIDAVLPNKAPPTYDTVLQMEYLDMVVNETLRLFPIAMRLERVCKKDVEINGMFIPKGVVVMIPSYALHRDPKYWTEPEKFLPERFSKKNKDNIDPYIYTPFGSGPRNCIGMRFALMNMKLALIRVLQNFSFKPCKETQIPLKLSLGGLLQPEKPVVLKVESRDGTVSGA
Method in brief: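 Room-temperature assay throughout: 10 min compound–enzyme/substrate preincubation, 1 h reaction after NADPH regeneration solution, 20 min detection. Luciferin formed from proluciferin substrate is quantified by luminescence.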

[12] = qHTS RealTime-Glo MT Cell Viability Assay in HEK293 cells - 16 hour (AID 1224872); further: nearly all actives have a fitted effect of over 50% in size; further: potency means the concentration at half of the fitted maximal effect
Method in brief: (§1)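 Nonlytic real-time viability readout: viable cells convert prosubstrate to NanoLuc substrate, giving luminescence proportional to live cell number. HEK293, 600 cells/well, compound added after 5 h, continuous culture at 37 C.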

[13] = A CellTox Green Cytotoxicity Assay to monitor cytotoxicity in HEK293 cells - 32 hour (AID 1224881); further: nearly all actives have a fitted effect of over 40% in size; further: potency means the concentration at half of the fitted maximal effect
Method in brief: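 Cells (HEK293, 600/well) and dye reagent are dispensed together. After 5 h at 37 C, 23 nL compound is pinned in. Plates stay at 37 C for 40 h with fluorescence read at 0h, 8h, 16h, 24h, 32h and 40h.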

[14] = qHTS RealTime-Glo MT Cell Viability Assay in HEK293 cells - 24 hour (AID 1224886); further: nearly all actives have a fitted effect of over 50% in size; further: potency means the concentration at half of the fitted maximal effect
Method in brief: as §1

[15] = Caspase-3/7 induction in CHO-K1 cells by small molecules, qHTS cell viability counter screen (AID 1346979); further: potency means the concentration at half of the fitted maximal effect; nearly all actives have a fitted effect of over 35% in size
Method in brief: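 Multiplexed with Caspase-Glo 3/7 in CHO-K1 cells, this counter screen added CellTiter-Fluor after 16hr of compound exposure and recorded fluorescence 1hr later.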

[16] = qHTS assay to test for compound auto fluorescence at 590 nm (red) in HepG2 cells (AID 720674)
Method in brief: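 HepG2 cells, 2,000 per well in MEM with 10% FBS, attached overnight at 37 C, then got 23 nL compound or DMSO. After 1 hr at 37 C, 5% CO2, red fluorescence was read at 540/590 nm against Rose Bengal sodium as reference.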

[17] = qHTS assay to test for compound auto fluorescence at 535 nm (green) in HEK293 cell free culture (AID 720682)
Method in brief: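 Measurement is a direct plate read of green fluorescence (485 nm in, 535 nm out) after compound addition to serum-supplemented DMEM lacking cells, with fluorescein used to express intensities.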

[18] = qHTS assay to test for compound auto fluorescence at 460 nm (blue) in HepG2 cells (AID 720687)
Method in brief: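 HepG2 cells in MEM with 10% FBS, attached overnight at 37 C, were exposed to compound or DMSO for 1 hr at 37 C, 5% CO2. Blue fluorescence was read at 405/460 nm, with triamterene as reference fluorophore.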

[19] = qHTS assay for identifying genotoxic compounds that show differential cytotoxicity against isogenic chicken DT40 cell lines with known DNA damage response pathways - Rad54/Ku70 mutant cell line (AID 743015); further: potency means the concentration at half of the fitted maximal effect; nearly all actives have a fitted effect of over 60% in size
[20] = qHTS assay to test for compound auto fluorescence at 460 nm (blue) in HEK293 cells (AID 720678)
Method in brief: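 Blue read-out at excitation 405 nm and emission 460 nm follows overnight compound exposure of HEK293 cells at 37C in 5% CO2. Activity is given as auto fluorescence equivalency to triamterene.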

Measured: Potency

CCCCC(CC)COC(=O)c1ccc(C(=O)OCC(CC)CCCC)cc1 (stereo not given)
inactive: [1]

O=C1OC(=O)c2c(Cl)c(Cl)c(Cl)c(Cl)c21
inactive: [1]

ClC(Cl)=C(c1ccc(Cl)cc1)c1ccccc1Cl
active: [2] 24.5 µM | [4] 21.7 µM | [10] 30.6 µM
inactive: [3] | [5] | [6] | [7] | [8] | [9] | [11]

C[C@]12CC[C@@H](O)C[C@@H]1CC[C@@H]1[C@@H]2CC[C@]2(C)C(=O)CC[C@@H]12
active: [2] 17.4 µM | [5] 21.9 µM | [12] 38.9 µM | [13] 54.9 µM | [14] 38.9 µM | [8] 43.3 µM | [15] 61.1 µM
inactive: [3] | [7]

COc1ccc(C(c2ccc(OC)cc2)C(Cl)(Cl)Cl)cc1
active: [19] 39.2 µM | [4] 2.42 µM | [14] 48.7 µM | [15] 60.8 µM | [10] 17.1 µM
not listed: [1] | [2] | [6] | [7] | [12] | [20]
inactive: all other assays above

OC(Cc1ccccc1Cl)(Cn1[nH]cnc1=S)C1(Cl)CC1 (stereo not given)
inactive: [3] | [4] | [5] | [6] | [13] | [8] | [9]
active: [11] 5.64 µM

O=C(c1ccccc1)C(Cl)Cl
active: [12] 34.7 µM | [13] 34.7 µM | [14] 34.7 µM | [15] 27.3 µM
inactive: [2] | [8] | [9] | [11]

Cc1ccc(N(SC(F)(Cl)Cl)S(=O)(=O)N(C)C)cc1
inactive: [16] | [20] | [17] | [1] | [4] | [9] | [10]
active: [19] 0.137 µM | [2] 38.9 µM | [3] 48.6 µM | [5] 17.4 µM | [12] 5.49 µM | [6] 21.9 µM | [13] 5.49 µM | [14] 5.49 µM | [7] 27.3 µM | [15] 4.33 µM

OCC(c1ccc(Cl)cc1)c1ccc(Cl)cc1
inactive: [16] | [20] | [17] | [1] | [7] | [9] | [11]
active: [19] 15.4 µM | [2] 54.9 µM | [12] 30.9 µM | [13] 38.9 µM | [14] 30.9 µM

CC(c1ccccc1)(c1ccc(O)cc1)c1ccc(O)cc1
inactive: [6] | [9]
active: [5] 54.9 µM | [8] 61.1 µM | [15] 68.6 µM | [10] 17.2 µM | [11] 25.2 µM

CC(C)(C)c1cc(C(C)(C)C)c(O)c(C(C)(C)C)c1
active: [4] 8.63 µM
inactive: [1]

Oc1c(I)cc(I)cc1I
inactive: [12] | [6] | [13] | [14] | [7]
active: [5] 38.9 µM
